{"source": "PubChem BioAssay AID540333", "about": "(Southern Research Specialized Biocontainment Screening …, 2011)", "note": "Hit rate of the full screen: of about 10,000 compounds, about 320 (3.2%) were called active. The sample holds actives, similar compounds and a random draw of the others, so the mix is not that of the screen. Cut-off read from the data, not from the text of the source: active = CPE inhibition mostly above about 9.1% (no sharp cut-off); inactive = mostly below about 7.2%."}
{"assay": "antivirals protecting cells from dengue CPE – CPE readout, HTS (AID 540333)", "conditions": "Dengue virus CPE inhibition in host cells, at 20 µM; active compounds read high"}
{"smiles": "COc1ccc(Cl)cc1NC(=O)CNc1ccccc1F", "CPE inhibition": "0.95% (inactive)"}
{"smiles": "COc1ccc(C(=O)NCc2nnc(SCC(=O)N3CCc4ccccc43)n2Cc2ccccc2)cc1", "CPE inhibition": "inactive"}
{"smiles": "CC(C)(Oc1ccc(Cl)cc1)C(=O)N(Cc1ccccc1)c1ccccn1", "CPE inhibition": "11% (active)"}
{"smiles": "O=S(=O)(/N=C(/Nc1ccccn1)c1ccc(Cl)cc1)c1ccc(Cl)cc1", "CPE inhibition": "0.025% (inactive)"}
{"smiles": "CCOC(=O)[C@H]1[C@H]2COc3ccc(Cl)cc3[C@@H]2N2C(=O)c3cc(C)ccc3NC(=O)[C@@]12C", "CPE inhibition": "12.9% (active)"}
{"smiles": "CCCNC(=O)Cn1nc([N+](=O)[O-])c([N+](=O)[O-])c1C", "CPE inhibition": "inactive"}
{"smiles": "CCc1nc2c(c(=O)c3ccccc3n2C)c(=O)n1C1CCCCCC1", "CPE inhibition": "13.5% (active)"}
{"smiles": "CCN(CC)S(=O)(=O)c1ccc(C)c(NC(=S)NNC(=O)C2CC2)c1", "CPE inhibition": "0.73% (inactive)"}
{"smiles": "O=C1c2ccccc2C(=O)N1CN(C(=O)COc1ccc(Cl)cc1Cl)c1cccc(F)c1", "CPE inhibition": "3.16% (inactive)"}
{"smiles": "CCn1c(SCC(=O)Nc2ncc(C(F)(F)F)cc2Cl)nnc1-c1cccc(C)c1", "CPE inhibition": "0.415% (inactive)"}
{"smiles": "Cc1ccc(NS(=O)(=O)c2ccc(C3CCCCC3)cc2)cc1", "CPE inhibition": "21.5% (active)"}
{"smiles": "COc1ccc(COc2ccccc2C(=O)NCc2ccccc2)cc1F", "CPE inhibition": "1.67% (inactive)"}
{"smiles": "CCC(=O)N/N=C(\\C)CC(=O)Nc1ccc(Cl)cc1", "CPE inhibition": "0.01% (inactive)"}
{"smiles": "COc1cccc(-c2c(-c3cc(OC)cc(OC)c3)n(C)c3ccc(-c4cccc5[nH]ccc45)cc23)c1", "CPE inhibition": "4.01% (inactive)"}
{"smiles": "Cc1cc(C)c2[nH]c(=O)c(CN(Cc3cccs3)C(=S)NCC3CCCO3)cc2c1", "note": "(centres undefined)", "CPE inhibition": "2.9% (inactive)"}
{"smiles": "Cc1ccc(S(=O)(=O)N/N=C2/CCCCC2C2CCCCC2)cc1[N+](=O)[O-]", "note": "(centres undefined)", "CPE inhibition": "0.01% (inactive)"}
{"smiles": "Cc1cc(C(=O)N/N=C/c2cc(Cl)cc([N+](=O)[O-])c2O)c2ccccc2n1", "CPE inhibition": "0.08% (inactive)"}
{"smiles": "CN(C)c1ccc(NS(=O)(=O)c2ccc(Cl)cc2)cc1", "CPE inhibition": "0.45% (inactive)"}
{"smiles": "CC(=O)N1N=C(c2ccccc2)CC1c1cn(Cc2ccccc2)c2ccccc12", "note": "(centres undefined)", "CPE inhibition": "6.58% (inactive)"}
{"smiles": "CC(C)c1ccccc1NC(=O)COC(=O)c1ccc(Cl)c(S(=O)(=O)N2CCCCCC2)c1", "CPE inhibition": "0.87% (inactive)"}
{"smiles": "CN(c1ccccc1)S(=O)(=O)c1cccc(NC(=O)CSc2nncn2C)c1", "CPE inhibition": "0.35% (inactive)"}
{"smiles": "CC(C)(C)[C@@H]1CCC(=O)N(CC[C@H](Sc2ccccc2)c2ccccc2)CC1", "CPE inhibition": "1.54% (inactive)"}
{"smiles": "Cc1ccc(-n2nnnc2SC(C(=O)c2c[nH]c3ccccc23)c2ccccc2)cc1", "note": "(centres undefined)", "CPE inhibition": "inactive"}
{"smiles": "CC(=O)Nc1cccc(Oc2ncnc3scc(-c4ccc(C(C)C)cc4)c23)c1", "CPE inhibition": "15% (active)"}
{"smiles": "Cc1ccccc1NC(=O)CSC1=NCCN1", "CPE inhibition": "inactive"}
{"smiles": "Cc1ccc(-c2cc(C(=O)N/N=C/c3ccco3)n[nH]2)s1", "CPE inhibition": "inactive"}
{"smiles": "CCOC(=O)c1c(CSc2ccc(C)cc2)oc2ccc(O)cc12", "CPE inhibition": "20.7% (active)"}
{"smiles": "COc1ccc(-c2c(-c3cc(OC)cc(OC)c3)n(C)c3ccc(-c4ccc(N(C)C)nc4)cc23)cc1", "CPE inhibition": "0.63% (inactive)"}
{"smiles": "CCOc1ccccc1NC(=O)C(OC(=O)c1ccccc1NS(=O)(=O)c1cccs1)c1ccccc1", "note": "(centres undefined)", "CPE inhibition": "1.08% (inactive)"}
{"smiles": "CCOP(=O)(OCC)C(NC(=O)Nc1ccc(Cl)cc1)c1ccccc1", "note": "(centres undefined)", "CPE inhibition": "0.17% (inactive)"}
{"smiles": "COc1cc(/C=C/C(=O)Nc2nnc(CC(C)C)s2)cc(OC)c1OC", "CPE inhibition": "1.95% (inactive)"}
{"smiles": "COC(=O)c1c(NC(=O)CN2CCC3(O)CCCCC3C2c2cc(OC)ccc2OC)sc(C)c1C", "note": "(centres undefined)", "CPE inhibition": "11.8% (active)"}
{"smiles": "CC(C)(C)c1ccc(C(=O)N2CCC(=O)N(C(CO)Cc3ccccc3)CC2)cc1", "note": "(centres undefined)", "CPE inhibition": "inactive"}
{"smiles": "COc1cccc(-c2ncc3ccccc3c2CO)c1", "CPE inhibition": "inactive"}
{"smiles": "Oc1cccc(/C=N/Nc2ncnc3c2ncn3Cc2ccccc2)c1", "CPE inhibition": "inactive"}
{"smiles": "Cc1c(NC(=O)/C(C#N)=C/c2ccc(-c3ccccc3Cl)o2)c(=O)n(-c2ccccc2)n1C", "CPE inhibition": "3.41% (inactive)"}
{"smiles": "COc1ccc(NC(=S)N2CCN(C(c3ccccc3)c3ccccc3)CC2)cc1OC", "CPE inhibition": "2.59% (inactive)"}
{"smiles": "CC(CCc1ccccc1)NC(=O)Cc1ccccc1", "note": "(centres undefined)", "CPE inhibition": "inactive"}
{"smiles": "Cc1cccc(NC(=S)N(Cc2cccs2)Cc2cc3cc(C)cc(C)c3[nH]c2=O)c1", "CPE inhibition": "3.13% (inactive)"}
{"smiles": "O=C(C1=NN[C@@H]2C(=O)N(c3cccc(C(F)(F)F)c3)C(=O)[C@H]12)C(c1ccccc1)c1ccccc1", "CPE inhibition": "0.31% (inactive)"}
{"smiles": "O=C(NC(=S)NC1CCCC1)c1ccccc1Br", "CPE inhibition": "0.11% (inactive)"}
{"smiles": "O=C(Nc1nc2ccc3ccccc3c2s1)c1ccc(N2CCCCC2)c([N+](=O)[O-])c1", "CPE inhibition": "13.2% (active)"}
{"smiles": "CCNC(=S)N(CCc1cccc(C)c1)Cc1cc2cc(OC)c(OC)cc2[nH]c1=O", "CPE inhibition": "5.32% (inactive)"}
{"smiles": "CCn1c(COc2ccc(Cl)cc2)nnc1SC1CCc2ccccc2C1=O", "note": "(centres undefined)", "CPE inhibition": "1.03% (inactive)"}
{"smiles": "Cn1c2ccccc2c(=O)c2c(=O)n(C3CCCCCC3)c(C3CCCCC3)nc21", "CPE inhibition": "inactive"}
{"smiles": "CC(C)c1ccc(NCCC(=O)c2ccc(Br)cc2)cc1", "CPE inhibition": "inactive"}
{"smiles": "Cc1ccc(N/N=C(\\C#N)C(N)=S)c(C)c1", "CPE inhibition": "4.94% (inactive)"}
{"smiles": "Cc1ccc(C(C(=O)NC2CCCCC2)N(Cc2ccccc2)C(=O)Cc2c[nH]c3ccccc23)o1", "note": "(centres undefined)", "CPE inhibition": "24.2% (active)"}
{"smiles": "S=C(Nc1ccccc1Cl)N1CCN(Cc2ccccc2)CC1", "CPE inhibition": "0.465% (inactive)"}
{"smiles": "CC1CCN(C(=O)CCc2ccc(Oc3cc([N+](=O)[O-])cc([N+](=O)[O-])c3)cc2)CC1", "CPE inhibition": "6.92% (inactive)"}
{"smiles": "Cc1ccc(CSc2ccc(-c3ccc4c(c3)OCO4)nn2)cc1", "CPE inhibition": "inactive"}
{"smiles": "O=C(Cc1c[nH]c2ccccc12)NNC(=O)c1ccccc1", "CPE inhibition": "0.335% (inactive)"}
{"smiles": "Cc1ccc(NC(=O)COC(=O)C2(c3ccc(Cl)cc3)CCCC2)cc1", "CPE inhibition": "10.5% (active)"}
{"smiles": "Fc1ccc(NC(=S)N2CCCC2)cc1Cl", "CPE inhibition": "0.335% (inactive)"}
{"smiles": "Cc1ccc(-c2csc(NC(=S)NC(=O)c3cc4ccccc4o3)n2)cc1", "CPE inhibition": "1.54% (inactive)"}
{"smiles": "COC(=O)[C@@]12CCCCN1[C@H](c1ccc(-c3ccccc3)cc1)[C@H]1C(=O)N(C)C(=O)[C@H]12", "CPE inhibition": "3.82% (inactive)"}
{"smiles": "FC(F)Oc1ccccc1NC(=S)Nc1cccc(Cl)c1Cl", "CPE inhibition": "0.195% (inactive)"}
{"smiles": "CCOc1ccc(N2C(=O)S/C(=C\\c3cccn3C)C2=O)cc1", "CPE inhibition": "inactive"}
{"smiles": "Cc1ccc(C)c(NC(=O)COc2cccc3c2CCN(Cc2ccccc2)C3=O)c1", "CPE inhibition": "0.435% (inactive)"}
{"smiles": "O=C(NC(=S)Nc1nc2c(s1)CCCC2)c1ccc(C(=O)c2ccccc2)cc1", "CPE inhibition": "11.3% (active)"}
{"smiles": "Cc1onc(-c2c(F)cccc2Cl)c1C(=O)NC(=S)NC1CCSC1=O", "note": "(centres undefined)", "CPE inhibition": "2.61% (inactive)"}
{"smiles": "COc1ccc(-n2c(CNc3ccc(C)cc3)nnc2SCc2ccccc2)cc1", "CPE inhibition": "13.1% (active)"}
{"smiles": "Cc1nn(CCC(N)=O)c2nc(-c3cccs3)cc(C(F)(F)F)c12", "CPE inhibition": "inactive"}
{"smiles": "CC(=O)N1CCN(CC(=O)Nc2ccccc2Sc2ccccc2)CC1", "CPE inhibition": "0.615% (inactive)"}
{"smiles": "COc1ccc(S(=O)(=O)N2CCOCC2)cc1NC(=O)c1cc2c(s1)CCCC2", "CPE inhibition": "0.62% (inactive)"}
{"smiles": "N#Cc1cc(NCC2CCCO2)c([N+](=O)[O-])cc1C#N", "note": "(centres undefined)", "CPE inhibition": "0.075% (inactive)"}
{"smiles": "Fc1ccccc1NC(=S)NCc1ccc2c(c1)OCO2", "CPE inhibition": "0.705% (inactive)"}
{"smiles": "Cc1cccc(NC(=S)N2CCCCC2)c1", "CPE inhibition": "0.28% (inactive)"}
{"smiles": "O=C1NC(c2ccc(-c3ccccc3[N+](=O)[O-])o2)C(C(=O)c2ccc(F)cc2)C(O)(C(F)(F)F)N1", "note": "(centres undefined)", "CPE inhibition": "23.4% (active)"}
{"smiles": "CC(=O)Nc1ccc(OCC(O)CN2CCCCC2C)cc1", "note": "(centres undefined)", "CPE inhibition": "0.255% (inactive)"}
{"smiles": "CC(CCc1ccccc1)N1CCN(Cc2ccccc2)CC1", "note": "(centres undefined)", "CPE inhibition": "inactive"}
{"smiles": "Cc1ccc(OCCSCc2nnc(NC(=O)Nc3cccc(Cl)c3)s2)cc1", "CPE inhibition": "5.79% (inactive)"}
{"smiles": "O=C(NC(=S)Nc1ccccn1)c1ccco1", "CPE inhibition": "1.33% (inactive)"}
{"smiles": "N#Cc1ccsc1NC(=O)CN1CCN(c2ccccc2O)CC1", "CPE inhibition": "inactive"}
{"smiles": "Cc1cc(O)c(C2=Nc3ccccc3SC(c3ccc(Cl)cc3)C2)c(=O)o1", "note": "(centres undefined)", "CPE inhibition": "5.1% (inactive)"}
{"smiles": "Cc1cc(C)nc(N/N=C/C=C/c2ccccc2)n1", "CPE inhibition": "0.52% (inactive)"}
{"smiles": "CN(C)c1ccc(C(CNS(=O)(=O)c2ccc(F)cc2)c2c[nH]c3ccccc23)cc1", "note": "(centres undefined)", "CPE inhibition": "36.1% (active)"}
{"smiles": "O=C(Nc1cc(Cl)cc(Cl)c1)C(c1ccccc1)N1CCCCC1", "note": "(centres undefined)", "CPE inhibition": "3.29% (inactive)"}
{"smiles": "CCOC(=O)[C@@H]1[C@H]2COc3cc(OC)ccc3[C@H]2N2C(=O)N(c3ccc(F)cc3)C(=O)[C@@]12C", "CPE inhibition": "2.49% (inactive)"}
{"smiles": "COC(=O)c1sc2nc(C)cc(-c3ccccc3)c2c1N", "CPE inhibition": "inactive"}
{"smiles": "Cc1ccc(-n2c(SCC(=O)N3CC(=O)Nc4ccccc43)nc3ccccc3c2=O)cc1", "CPE inhibition": "2.37% (inactive)"}
{"smiles": "Cc1ccc(C(=O)N/C(=C/c2ccco2)C(=O)NCCc2c[nH]c3ccccc23)cc1", "CPE inhibition": "0.17% (inactive)"}
{"smiles": "CC(C)C(=O)NC(=S)Nc1ccc(S(=O)(=O)N2CCCC2)cc1", "CPE inhibition": "inactive"}
{"smiles": "O=C(CN1C(=O)/C(=C\\C=C\\c2ccccc2)SC1=S)Nc1ccc(F)cc1", "CPE inhibition": "1.02% (inactive)"}
{"smiles": "O=C(CSc1nc2ccc(Cl)cc2[nH]1)N1CCN(C(=O)c2ccco2)CC1", "CPE inhibition": "0.04% (inactive)"}
{"smiles": "CCOc1ccc(N=C2NC(=O)/C(=C/C(=O)OC)S2)cc1", "CPE inhibition": "0.935% (inactive)"}
{"smiles": "COc1cc(C#Cc2c(C=O)n(C)c3ccccc23)cc(OC)c1", "CPE inhibition": "8.36% (active)"}
{"smiles": "CCO[C@H]1OC(C(N)=O)=C[C@@H](C(C)(C)C)[C@@H]1CCCO", "CPE inhibition": "inactive"}
{"smiles": "Cc1ccc2[nH]c(=O)c(CN(Cc3cccs3)C(=S)NCc3ccco3)cc2c1", "CPE inhibition": "5.92% (inactive)"}
